# From PubChem BioAssay
# An excerpt weighted towards active compounds, which were near 5.9% of everything screened.
# ALR H2O2 inh: inhibitors of human ALR sulfhydryl oxidase, primary screen, biochemical, H2O2 detection, HRP-luminol luminescence, single point; FAD-linked sulfhydryl oxidase ALR (Homo sapiens), P55789; purified ALR, DTT oxidation; inhibition, % (test concentration not listed); 290,000 compounds, 3.8% hits; AID 485317, 2010;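 active = mean replicate inhibition above about 79%, with every replicate also reaching it, limit read from the data; inconclusive = only one of the two criteria met; inactive = mean below limit and not every replicate reaching it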
# Target sequence (P55789 whole entry, looked up): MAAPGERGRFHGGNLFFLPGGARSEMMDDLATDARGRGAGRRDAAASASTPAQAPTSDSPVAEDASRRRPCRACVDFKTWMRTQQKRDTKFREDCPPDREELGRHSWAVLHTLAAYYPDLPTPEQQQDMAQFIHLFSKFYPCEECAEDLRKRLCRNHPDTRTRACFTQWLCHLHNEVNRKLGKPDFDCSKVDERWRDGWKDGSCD
# PRMT1 FP inh: PRMT1 methyltransferase inhibitors, primary screen, biochemical, fluorescence polarization. Protein arginine N-methyltransferase 1 (Homo sapiens), Q99873. recombinant PRMT1, activity-based probe fluorescence polarization. inhibition, % at 2.79 µM. 370,000 compounds, 1.3% hits. AID 652257, 2013;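 active = inhibition above about 21% made by adding two undisclosed values, limit read from the data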
# Target sequence (Q99873 whole entry, looked up): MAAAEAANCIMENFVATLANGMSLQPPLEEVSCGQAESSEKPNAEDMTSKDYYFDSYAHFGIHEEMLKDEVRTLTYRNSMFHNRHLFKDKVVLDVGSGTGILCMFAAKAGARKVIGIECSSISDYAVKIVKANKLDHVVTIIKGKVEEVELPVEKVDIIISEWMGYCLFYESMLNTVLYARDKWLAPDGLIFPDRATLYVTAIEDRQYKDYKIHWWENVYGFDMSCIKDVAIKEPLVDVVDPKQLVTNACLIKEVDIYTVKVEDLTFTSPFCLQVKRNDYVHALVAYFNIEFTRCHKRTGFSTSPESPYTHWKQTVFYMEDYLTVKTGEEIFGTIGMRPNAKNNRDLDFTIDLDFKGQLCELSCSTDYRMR
# LANA-H2A inh: blockers of LANA interaction with H2A/H2B – biochemical, FP readout, HTS, primary screen; inhibition, % (concentration not given with the values); 320,000 compounds, 0.6% hits; cell-free LANA-H2A/H2B peptide, fluorescence polarization; AID 2629, 2010; Protein LANA1 (Human herpesvirus 8 type P (isolate GK18)), Q9QR71; in the data active = inhibition mostly above about 10%, no sharp cut-off; inactive = mostly below about 6.7%
# ABHD5 PLIN5 PPI: ABHD5-PLIN5 interaction inhibitors, primary screen, cell lysate, split luciferase complementation, luminescence | Perilipin-5 (Homo sapiens) + 1-acylglycerol-3-phosphate O-acyltransferase ABHD5 (Homo … | Split G. princeps luciferase complementation, 4 h | inhibition, % at 4 µM | 360,000 compounds, 0.78% hits | AID 602281, 2012;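 active = inhibition above the mean inhibition across every tested compound plus 3 SD, cut at about 22% in these data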
# Rtt109 Vps75: inhibitors of C. albicans Rtt109/Vps75 HAT, primary screen, biochemical, ThioGlo CoA-SH fluorescence, plate reader; Histone acetyltransferase RTT109 (Candida albicans (strain SC5314 / ATCC MYA-2876)), …; 330,000 compounds, 0.16% hits; purified Rtt109/Vps75, 4 h; AID 540336, 2011; inhibition, % at 34.9 µM;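 active = inhibition of at least 50% in every replicate; inconclusive = best replicate reaches 50% inhibition but some replicates fall short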
# rCAG RNA binder: binders of r(CAG) RNA repeats, primary screen, biochemical, fluorescence | 370,000 compounds, 1.3% hits | r(CAG) RNA repeat, TO-PRO-1 dye displacement fluorescence | inhibition, % at 3 µM;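 active = inhibition above the plate cutoff, the mean of all test compounds on that plate plus 3 SD, cut at about 35% in these data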;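 also: higher means more dye released from RNA so lower well fluorescence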
# Hits are given with their value; i = inactive; ? = inconclusive; nt = not tested or not shown.
SMILES,ALR H2O2 inh,PRMT1 FP inh,LANA-H2A inh,ABHD5 PLIN5 PPI,Rtt109 Vps75,rCAG RNA binder
CCCCc1ccc2nc(NC(=O)c3ccc(Br)o3)sc2c1,nt,i,nt,nt,nt,nt
COc1cccc(-c2nc(CS(=O)(=O)CC(=O)NCCCN3CC(C)CC(C)C3)c(C)o2)c1 (stereo not given),90,i,i,i,i,i
COc1ccc(/C(=N/Nc2ncnc3ccccc23)C(=O)O)cc1,i,i,i,i,i,i
Nc1ccc2nc(SCC(=O)Nc3ccc(N4CCOCC4)c(Cl)c3)sc2c1,99.2,i,i,i,i,i
O=C(CCc1ccccc1)N[C@H]1[C@H](OCc2ccccc2)CCC[C@@]12C(=O)N(Cc1ccccc1)c1ccc(-c3cnccn3)cc12,nt,i,nt,nt,nt,i
COCCOC(=O)c1c(C)nc(SCC(=O)Nc2ccc(OC)cc2)c(C#N)c1-c1ccco1,i,i,i,i,i,i
Cc1ccc(NC(=O)N/C=C/c2ccco2)c(C)c1,i,i,i,i,i,i
COC(=O)C1=C(C)N(Cc2ccccc2C(F)(F)F)C(=NCc2ccc(OC)cc2)NC1c1cccc(F)c1 (stereo not given),nt,i,nt,nt,nt,i
COc1cc(/C=N/NC(=O)NC2CCCCC2)cc(OC)c1O,99,i,i,i,i,i
OC1=C(O)c2nc3cc(C(F)(F)F)ccc3nc21,98,i,i,i,i,i
C=CCNC(=S)Nc1sc2c(c1C(N)=O)CCCC2,98,i,i,i,nt,i
CCCN1CC=C2C(C#N)=C(N)C(C#N)(C#N)C(c3cccc(OC)c3OC)C2C1 (stereo not given),i,i,17,i,i,i
CCOC(=O)C1=C(CS(=O)(=O)c2ccc(F)c(C)c2)NC(=O)NC1c1ccc(O)c(O)c1 (stereo not given),98,i,i,i,i,i
O=C(NCCc1c[nH]c2ccccc12)OCc1cn(Cc2cc(F)cc(F)c2)nn1,nt,i,nt,nt,nt,i
CCCCC1CC2=C(C(=O)OC(C)(C)O2)C(c2ccc(F)cc2)O1 (stereo not given),nt,i,nt,i,nt,i
Cc1cccn2cc(CCNS(=O)(=O)c3cccs3)nc12,nt,i,i,i,55,i
COCCNC(=O)c1cc2c3ccccc3n(C)c2s1,99.2,i,i,i,i,i
O=C(COC(=O)c1cccs1)Nc1nc(-c2ccccc2)cs1,88,i,i,i,i,i
C/C(=N\Nc1ccc(Cl)c(C(=O)O)c1)c1ccc(N2CCOCC2)cc1,nt,i,11,i,i,i
O=C(Nc1ccccc1C(F)(F)F)NC1(C(=O)N2CCOCC2)CCCCC1,nt,23.5,nt,i,i,71.9
Cc1ccnc(SCC(=O)c2ccc(Br)s2)n1,84.9,i,i,i,nt,i
O=C(Nc1nc2c(F)cccc2s1)C1CC1,i,i,i,i,i,i
O=C(CCC(=O)Nc1ccc(Cl)cc1Cl)N/N=C/c1ccc([N+](=O)[O-])o1,i,23.7,i,i,nt,i
COc1ccc(CN2CC(=O)N3[C@H]4c5cc(C)ccc5OC[C@@H]4[C@H](c4ccccc4)[C@]3(C)C2=O)cc1,i,22.1,i,i,i,i
COc1ccc(C(CC(=O)NCc2ccccc2)Sc2n[nH]c(-c3ccccc3)n2)cc1 (stereo not given),i,i,i,i,i,i
SMILES,ALR H2O2 inh,PRMT1 FP inh,LANA-H2A inh,ABHD5 PLIN5 PPI,Rtt109 Vps75,rCAG RNA binder
CC(C)N(Cc1ccccc1)C(=O)CCS(=O)(=O)c1ccc2c(c1)oc(=O)n2C,i,22,i,i,i,i
CCN(CC)CCn1c2c(c(SCC(=O)Nc3nc4ccccc4s3)nc1=O)CCC2,98,i,i,i,i,i
COCCNc1nc(-c2ccc(OC)cc2)c(-c2ccc(OC)cc2)s1,94,i,i,i,i,i
O=c1[nH]cc(F)c(=O)n1C1OC(CO)C(O)C1O (stereo not given),nt,i,nt,i,nt,i
COc1cccc(CO[C@H]2C=C[C@@H](c3ccccc3)O[C@@H]2COC(C)=O)c1,nt,i,nt,nt,nt,i
COC(=O)C[C@@H]1C=C[C@H](NC(=O)Nc2ccc(F)cc2)[C@@H](CO)O1,nt,i,nt,i,nt,i
CCCNC(=O)C[C@H]1CC[C@H]2[C@@H](COc3ccc(NC(=O)Nc4ccc(C#N)cc4)cc3C(=O)N2C)O1,nt,i,nt,nt,nt,i
CC(=O)OCC1=C(C(=O)O)N2C(=O)C(NC(=O)C(C)Cn3nc(C)c(Cl)c3C)C2SC1 (stereo not given),i,24.6,i,i,i,i
S=c1[nH]ncn1/N=C/c1ccccc1,97.9,i,i,i,i,i
Cc1ccc(OCCN(C)C(=O)c2cc(COc3ccc(F)cc3F)on2)cc1,i,i,173,i,i,i
O=C1CCc2cc(S(=O)(=O)NC(Cc3ccccc3)C(=O)NC3CCCC3)ccc2N1 (stereo not given),84.0,i,i,i,i,i
Cc1cccc(OCC(=O)Nc2cc(NC(=O)COc3cccc(C)c3C)cc(C(=O)O)c2)c1C,80,i,i,i,i,i
CN1C2CCC1CC(NC(=O)CSCc1ccc(Cl)cc1Cl)C2 (stereo not given),98,i,i,i,i,i
O=C(CCc1ccccc1)NCC(c1ccco1)N1CCc2ccccc21 (stereo not given),98,i,i,i,i,i
Cc1ccc(C(=O)Nn2c(N)c(S(=O)(=O)c3ccc(C)cc3)c3nc4ccccc4nc32)cc1,nt,i,i,i,i,i
S=c1[nH]ncn1/N=C/c1ccc(Br)cc1,98,i,i,i,i,i
O=c1oc2ccccc2cc1-c1ccc(O)cc1O,98.7,i,i,i,i,i
COc1ccc2c(c1)C[C@@H]1CC(C)(C)CN1S2(=O)=O,nt,i,nt,nt,nt,nt
CCc1c(-c2cccc(OC)c2)ncn1CCc1ccccc1OC,nt,i,nt,nt,nt,i
O=C(NCCCc1ccccc1)[C@H](CO)NC1(C(=O)NCCc2c[nH]c3ccccc23)CCCCC1,nt,i,nt,nt,nt,nt
Cc1ccccc1NNC(=O)C(=O)NNc1ccccc1C,98.4,i,i,i,i,i
CCOc1nc(-c2ccc(Cl)cc2Cl)ccc1C#N,i,i,i,i,i,i
O=c1cc(CN2CCN(c3ccccc3O)CC2)nc2sccn12,99,i,i,i,i,i
COC(=O)[C@@]1(Cc2ccc(F)cc2)[C@H]2c3cc(C(=O)N4CCCC4)n(CCc4ccccn4)c3C[C@H]2CN1C(=O)c1ccccc1,nt,i,17.9,nt,nt,i
COc1ccc2cc(-c3cccc4[nH]cc(C)c34)ccc2c1,nt,i,nt,nt,nt,i
Clc1cccc(CSc2ncnc3sc4c(c23)CCCC4)c1,nt,i,nt,nt,nt,i
C=CCN(c1ccccc1OC)S(=O)(=O)c1cccc(C(=O)OCC(=O)c2c(N)n(C)c(=O)n(C)c2=O)c1,nt,i,nt,i,i,i
COc1cc(NC(=S)NCc2cccnc2)c(OC)cc1Cl,nt,i,i,i,56,i
CC(Sc1ccc(Cl)cc1)C(=O)NNC(=O)c1ccncc1 (stereo not given),nt,i,i,i,i,i
Cc1cc(NC(=O)c2nn(C)c(C)c2Br)no1,i,i,i,i,i,i
